Reference: PubChem BioAssay (Tox21)
Results filed as inconclusive are left out. Activity calls are given as the source filed them. Unless noted, calls come from the whole dose curve; as a rule, active = well fitted curve in the direction sought with a large enough effect in the repeat runs; inconclusive = weak or mixed curves; inactive = no such curve, though single readings can be large; an effect the other way counts as inactive or inconclusive.

Key:
[1] = qHTS assay to identify small molecule agonists of the vitamin D receptor (VDR) signaling pathway - cell viability counter screen (AID 743224); note: series mostly up to about 63 µM; % is set by controls: 0 for no effect and ±100 for the full control effect; nearly all actives have a fitted effect of over 50% in size
How it was run: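 Compounds were pin-transferred onto VDR-bla cells plated 4 h earlier; following 16 h incubation at 37C, cell viability was quantified by CellTiter-Glo luminescence after 30 min at room temperature.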

[2] = qHTS assay to identify small molecule agonists of the NFkB signaling pathway (AID 1159509; active = well fitted curve in the direction sought with a large enough effect in the signal ratio in the repeat runs, not every such curve was filed as active; the % refers to the signal ratio; note: series mostly up to about 61 µM; % is set by controls: 0 for no effect and ±100 for the full control effect)
How it was run: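 Readout: FRET fluorescence, 405 nm excitation, 460/530 nm emission; beta-lactamase expression disrupts FRET. Cells: ME-180 stably carrying NF-kB-driven bla reporter. Compound exposure 5 hr, 37 C, 5% CO2.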

[3] = qHTS assay to identify small molecule agonists of the NFkB signaling pathway - cell viability counter screen (AID 1159515; calls by dose curve; note: series mostly up to about 61 µM; % is set by controls: 0 for no effect and ±100 for the full control effect; nearly all actives have a fitted effect of over 55% in size)
How it was run: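 Parallel cytotoxicity counter screen in ME-180 cells carrying an NFkB-response-element beta-lactamase reporter, 2,000 cells/well. Compound exposure lasted 5 hr at 37 C, 5% CO2. Cell viability was quantified by CellTiter-Glo luminescence.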

[4] = qHTS assay to identify small molecule agonists of the endoplasmic reticulum stress response signaling pathway - cell viability counter screen (AID 1159517; calls by dose curve;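 note: HeLa cells carrying an ER stress response element beta-lactamase reporter; series mostly up to about 61 µM; % is set by controls: 0 for no effect and ±100 for the full control effect; nearly all actives have a fitted effect of over 50% in size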)
How it was run: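 After overnight attachment, ESRE-bla HeLa cells were treated with Tox21 library compounds for 5 hr. CellTiter-Glo luminescence, read 30 min post-addition at room temperature, reported viability.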

[5] = qHTS assay to identify small molecule antagonists of the retinoid-related orphan receptor gamma (ROR-gamma) signaling pathway - cell viability counter screen (AID 1159520); note: % is set by controls: 0 for no effect and ±100 for the full control effect; nearly all actives have a fitted effect of over 50% in size
How it was run: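 Cytotoxicity was read from cellular ATP (CellTiter-Glo luminescence) after 16 hr at 37 C with 1 uM doxycycline induction. The inducer was added 2 hr after compound transfer to Tet-on ROR gamma CHO cells.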

[6] = biological target: Nuclear receptor ROR-gamma (Homo sapiens) (UniProt P51449); assay: qHTS assay to identify small molecule antagonists of the retinoid-related orphan receptor gamma (ROR-gamma) signaling pathway (AID 1159521;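 note: CHO cells with doxycycline inducible ROR-gamma driving an RORE luciferase reporter; top concentration of the series differs between compounds; % is set by controls: 0 for no effect and ±100 for the full control effect; nearly all actives have a fitted effect of over 50% in size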)
How it was run: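 CHO cells expressing RORγ under a TET-on promoter, luciferase under RORE control. Dox 1 uM final, 16 h; compounds added 2 h prior. Luminescence decrease measured.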

[7] = qHTS assay to identify small molecule agonists of the AP-1 signaling pathway - cell viability counter screen (AID 1159525; calls by dose curve; note: nearly all actives have a fitted effect of over 55% in size)
How it was run: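 Intracellular ATP by Cell Titer Glo luminescence (30 min, RT) in the same ME-180 AP-1-bla wells after the 5 h compound exposure at 37 °C. Normalised to tetra n-octyl ammonium bromide and DMSO controls.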

[8] = qHTS assay to identify small molecule agonists of the AP-1 signaling pathway (AID 1159526; calls by dose curve; note: % is set by controls: 0 for no effect and ±100 for the full control effect)
[9] = qHTS assay to identify small molecule agonists of the RXR signaling pathway - cell viability counter screen (AID 1159529)
How it was run: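 Same-well viability check after the LiveBLAzer FRET read: CellTiter-Glo added, luminescence measured after 30 min at room temperature. Reporter HEK 293T cells had been treated with compounds for 16 hr following a 5 hr preincubation.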

[10] = qHTS assay to identify small molecule antagonists of the retinoid acid receptor (RAR) signaling pathway - cell viability counter screen (AID 1159551); note: % is set by controls: 0 for no effect and ±100 for the full control effect; nearly all actives have a fitted effect of over 35% in size
How it was run: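 ATP-based viability, C3RL4 cells, 6 h at 37 C with 1 uM final retinol co-added after compound; luminescence read 30 min post CellTiter-Glo, RT.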

[11] = qHTS assay to identify small molecule antagonists of the retinoic acid receptor (RAR) signaling pathway (AID 1159552)
How it was run: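 Readout: luciferase luminescence, 30 min post-reagent at RT. Setup: C3RL4 RARE reporter cells, compounds plus retinol 1 uM final, 6 hr incubation at 37 C and 5% CO2.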

[12] = qHTS assay to identify small molecule agonists of the retinoic acid receptor (RAR) signaling pathway (AID 1159553); note: % is set by controls: 0 for no effect and ±100 for the full control effect
How it was run: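 Quantitative high-throughput format: the Tox21 10K library was tested on C3RL4 RARE-luciferase cells for 6 hr at 37 C and 5% CO2, with luminescence measured after a 30 min room-temperature reagent step.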

[13] = biological target: Retinoic acid receptor RXR-alpha (Homo sapiens) (UniProt P19793); assay: qHTS assay to identify small molecule agonists of the RXR signaling pathway (AID 1159527; calls by dose curve; note: % is set by controls: 0 for no effect and ±100 for the full control effect; nearly all actives have a fitted effect of over 35% in size)
Sequence of Retinoic acid receptor RXR-alpha (Homo sapiens) (P19793 whole entry, looked up): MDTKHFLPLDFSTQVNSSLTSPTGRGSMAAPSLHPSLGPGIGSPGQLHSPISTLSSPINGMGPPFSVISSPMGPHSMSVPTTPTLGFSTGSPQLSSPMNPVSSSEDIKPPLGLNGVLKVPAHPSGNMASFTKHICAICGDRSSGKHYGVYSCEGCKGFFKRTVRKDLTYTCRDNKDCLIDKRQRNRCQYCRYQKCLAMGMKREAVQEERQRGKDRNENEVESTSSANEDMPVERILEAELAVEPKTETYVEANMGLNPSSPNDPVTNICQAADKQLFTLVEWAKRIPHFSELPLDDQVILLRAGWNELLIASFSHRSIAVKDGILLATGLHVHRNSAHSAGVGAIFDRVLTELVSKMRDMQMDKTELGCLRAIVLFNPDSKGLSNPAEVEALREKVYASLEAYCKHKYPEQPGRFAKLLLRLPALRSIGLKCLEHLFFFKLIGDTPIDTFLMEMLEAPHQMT
How it was run: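 Beta-lactamase reporter assay, agonist format. Engineered HEK 293T line, charcoal-stripped FBS at 2%, overnight (16 hr) exposure, fluorescence at 460 and 530 nm after 405 nm excitation.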

[14] = qHTS assay to identify small molecule antagonists of the vitamin D receptor (VDR) signaling pathway - cell viability counter screen (AID 743225)
How it was run: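 Luminescent cell viability (CellTiter-Glo) in VDR-bla HEK 293T cells after 16 h compound exposure at 37C in the presence of 3 nM final 1-alpha,25-dihydroxy vitamin D3.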

[15] = qHTS assay to identify small molecule antagonists of the estrogen related receptor (ERR) signaling pathway - cell viability counter screen (AID 1224818);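 note: series mostly up to about 46 µM; viability measured after 17.5 h of compound exposure; % is set by controls: 0 for no effect and ±100 for the full control effect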
How it was run: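 Quantitative high-throughput viability counter screen in ERR cells. Compounds (DMSO) incubated 17.5 h at 37 C; read-out was CellTiter-Fluor fluorescence.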

[16] = qHTS assay to identify small molecule antagonists of the estrogen related receptor (ERR) signaling pathway (AID 1224819)
How it was run: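 ERR reporter cell line (NTP) plated at 2,000 cells/well, settled 6 h at 37C/5% CO2, then exposed to LOPAC compounds for 18 h at 37C. One-Glo luciferase luminescence read after 30 min at room temperature.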

[17] = qHTS assay to identify small molecule agonists of the estrogen related receptor (ERR) signaling pathway (AID 1224820); note: % is set by controls: 0 for no effect and ±100 for the full control effect
How it was run: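 Luminescence readout (One-Glo, 30 min RT) from NTP-supplied ERR cell line exposed to compounds for 18 h at 37 C. Cells seeded 2,000 per well and pre-incubated 6 h before pin-tool compound transfer.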

[18] = system: estrogen-related receptor alpha (ERRalpha) with PGC-1alpha coactivator, human; assay: qHTS assay to identify small molecule antagonists of the estrogen related receptor signaling pathway with the pleiotropic PPARgamma coactivator (PGC) (AID 1224821; calls by dose curve)
How it was run: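 PGC/ERR reporter cells; 6 h pre-incubation 37 C/5% CO2; pin-tool compound in DMSO, 18 h 37 C; One-Glo added, 30 min RT; luminescence read. qHTS antagonist mode.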

[19] = qHTS assay to identify small molecule antagonists of the estrogen related receptor signaling pathway with the pleiotropic PPARgamma coactivator (PGC) cell viability counter screen (AID 1224822)
How it was run: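 Cytotoxicity in the PGC/ERR cell line is assessed with CellTiter-Fluor, read as fluorescence intensity 30 min after reagent addition, following 17.5 h compound treatment at 37 C.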

[20] = qHTS assay to identify small molecule agonists of the endoplasmic reticulum stress response signaling pathway (AID 1159516; active = well fitted activation curve with a large enough effect in the signal ratio in the repeat runs, not every such curve was filed as active; the % refers to the signal ratio; note: % is set by controls: 0 for no effect and ±100 for the full control effect)
How it was run: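 Using a HeLa line with an ESRE-driven beta-lactamase gene, agonist activity was measured by FRET substrate fluorescence (460 and 530 nm emission) after cells were treated with compounds for 5 hr at 37 C and 5% CO2.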

Cc1cc(O)cc2c1O[C@](C)(CCC[C@H](C)CCC[C@H](C)CCCC(C)C)CC2
inactive: Potency [1] | outcome [2] | outcome [3] | outcome [4] | outcome [5] | Potency [6] | Potency [7] | outcome [8] | Potency [9] | outcome [10] | Potency [11]

CN1N=C(C(N)=O)CCC1=O
inactive: Potency [1] | outcome [2] | outcome [3] | outcome [4] | outcome [5] | Potency [6] | Potency [7] | outcome [8] | Potency [9] | outcome [10] | Potency [11] | Potency [12]

COc1nc(N)nc2c1ncn2[C@@H]1O[C@H](CO)[C@@H](O)[C@@H]1O
inactive: Potency [1] | outcome [2] | outcome [3] | outcome [4] | outcome [5] | Potency [6] | Potency [7] | outcome [8] | Potency [13] | Potency [9] | outcome [10] | Potency [11] | Potency [12]

N[C@H](C(=O)O)c1ccc(O)cc1
inactive: Potency [1] | outcome [2] | outcome [3] | outcome [4] | activity, negative = cytotoxicity [5] 3.98% [at 19 µM] | Potency [6] | viability change, negative = cytotoxic [7] 10.2% [at 15.8 µM] | outcome [8] | Potency [13] | Potency [9] | activity change, negative = cytotoxicity [10] 1.22% [at 19 µM] | activity, negative = inhibition [11] -7.38% [at 19 µM]

CO/N=C(/C(=O)N[C@@H]1C(=O)N2C(C(=O)OCOC(=O)C(C)(C)C)=C(C)CS[C@H]12)c1csc(N)n1
inactive: Potency [14] | outcome [2] | outcome [3] | outcome [4] | outcome [5] | Potency [6] | Potency [7] | outcome [8] | Potency [13] | Potency [9] | outcome [10] | Potency [11] | Potency [12]

NS(=O)(=O)c1ccc(C(=O)O)cc1
inactive: Potency [1] | outcome [2] | outcome [3] | outcome [4] | outcome [5] | Potency [6] | Potency [7] | outcome [8] | Potency [13] | Potency [9] | outcome [10] | Potency [11] | Potency [12]

Nc1c2c(nc3ccccc13)CCCC2O (stereo not drawn)
inactive: Potency [1] | Potency [14] | outcome [2] | outcome [3] | outcome [4] | outcome [5] | Potency [6] | Potency [7] | outcome [8] | Potency [9] | outcome [10] | Potency [11] | Potency [12] | outcome [15] | outcome [16] | outcome [17] | outcome [18] | outcome [19]

CCc1cccc2c(CCO)c[nH]c12
inactive: Potency [1] | Potency [14] | outcome [3] | outcome [20] | outcome [4] | outcome [5] | Potency [6] | Potency [7] | outcome [8] | Potency [13] | Potency [9] | outcome [10] | Potency [11] | Potency [12]

C=C(C)C(=O)OCCCCCCCC(C)C
inactive: Potency [1] | Potency [14] | outcome [2] | outcome [3] | outcome [4] | outcome [5] | Potency [6] | Potency [7] | outcome [8] | Potency [13] | Potency [9] | outcome [10] | Potency [11] | Potency [12]

O=C(O)c1ccccc1OP(=O)(O)O
inactive: Potency [1] | Potency [14] | outcome [2] | outcome [3] | outcome [4] | outcome [5] | Potency [6] | Potency [7] | outcome [8] | Potency [13] | Potency [9] | outcome [10] | Potency [11] | Potency [12]

CC(C)OC(=O)c1ccccc1
inactive: Potency [1] | outcome [3] | outcome [20] | outcome [4] | outcome [5] | Potency [6] | Potency [7] | outcome [8] | Potency [13] | Potency [9] | outcome [10] | Potency [11] | Potency [12]

CCOC(=O)c1ccc(C)cc1
inactive: Potency [1] | Potency [14] | outcome [2] | outcome [3] | outcome [4] | outcome [5] | Potency [6] | Potency [7] | outcome [8] | Potency [9] | outcome [10] | Potency [11] | Potency [12]

CCCCCCCCCCCCN(CCCCCCCCCCCC)CCCCCCCCCCCC
inactive: Potency [1] | outcome [3] | outcome [20] | outcome [4] | outcome [5] | Potency [6] | Potency [7] | outcome [8] | Potency [13] | Potency [9] | outcome [10] | Potency [11] | Potency [12]

CC/C=C\CC/C=C/C(OCC)OCC
inactive: Potency [1] | Potency [14] | outcome [2] | outcome [3] | outcome [4] | outcome [5] | Potency [6] | Potency [7] | outcome [8] | Potency [9] | outcome [10] | Potency [11] | Potency [12]

CCCN(CCC)CCc1cccc2c1CC(=O)N2
inactive: Potency [1] | Potency [14] | outcome [3] | outcome [20] | outcome [4] | outcome [5] | Potency [6] | Potency [7] | outcome [8] | Potency [13] | Potency [9] | outcome [10] | Potency [11] | Potency [12] | outcome [15] | outcome [19]

O=C(O)CNC(=O)c1ccc([N+](=O)[O-])cc1
inactive: Potency [14] | outcome [2] | outcome [3] | outcome [4] | outcome [5] | Potency [6] | Potency [7] | outcome [8] | Potency [13] | Potency [9] | outcome [10] | Potency [11] | Potency [12]

Nc1cc(=O)[nH]c(N)n1
inactive: Potency [1] | Potency [14] | outcome [3] | outcome [20] | outcome [4] | outcome [5] | Potency [6] | Potency [7] | outcome [8] | Potency [13] | Potency [9] | outcome [10] | Potency [11] | Potency [12] | outcome [15] | outcome [19]

CCOC(=O)CCC(C)=O
inactive: Potency [1] | outcome [2] | outcome [3] | outcome [4] | outcome [5] | Potency [6] | Potency [7] | outcome [8] | Potency [9] | outcome [10] | Potency [11] | Potency [12]

Cc1nc2c([nH]1)c(=O)n(C)c(=O)n2Cc1ccco1
inactive: Potency [1] | Potency [14] | outcome [2] | outcome [3] | outcome [4] | outcome [5] | Potency [6] | Potency [7] | outcome [8] | Potency [9] | outcome [10] | Potency [11] | Potency [12] | outcome [15] | outcome [19]
